Compounds without any hit were thinned out: in the full panel of roughly 83,000, 20% have a hit.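 How to read the values: 0–100, growth inhibition (40 = 60% inhibited); 0, no net growth; -100 to 0, cell death (-40 = 40% of starting cells died; -100 = all dead).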 The source made the active and inactive calls. Rule for the calls: active = growth percent below 10; inactive = the rest.

The first experiment has as its system SF-539 CNS. Put plainly: NCI-60 one-dose screen, 48 h (100 = growth as untreated, 0 = no growth, -100 = all killed). Conditions: 10 µM unless noted.
On to `Cc1cnc(/C=C/C(=O)O)cc1-c1cc2c(cc1C)C(C)(C)CCC2(C)C`, for which the growth is 84.3% (inactive).

Turning to `CC1=C(CNO)C2=C(C)C3(CC3)[C@@](C)(O)C(=O)C2=C1`, the growth was -35.3% (active).

`CC12CC=CCC1CCC1C2CCC2(C)C(c3ccc(=O)oc3)CCC12O` (configuration not stated): the growth is -93.7% (active).

Turning to `Fc1c[c-]c(-c2ccccn2)c(F)c1.[CH3-].[Pt+2].c1ccc([PH+](c2ccccc2)c2ccccn2)cc1`, the growth is -46.7% (active).

On to `CN[C@@]1(c2ccccc2Cl)CCCC[C@@H]1NCC1CCCO1` (some centres not stated), for which the growth is 97% (inactive).

Consider `CC(C)=CC1C(C(=O)OCc2cccc(Oc3ccccc3)c2)C1(C)C` (configuration not stated), for which the growth was 110% (inactive).

Consider `CCCCCCCC[n+]1ccc2ccccc2c1`, for which the growth is 62.6% (inactive).

Regarding `COC(=O)[C@@H](C)C[C@H](Cc1ccccc1)NC(=O)c1csc([C@@H](C[C@H](C(C)C)N(C)C(=O)C2(NC(=O)[C@H]3CCCCN3C)CC2)OC(C)=O)n1`, the growth is -10.4% (active).

For the molecule `CC(=O)c1ccc(C(=O)NCC2CCC3(CC2)OOC2(CCCCC2)OO3)cc1`, the growth is 66.6% (inactive).

For the molecule `COC(=O)[C@@H](C[C@H](Cc1ccccc1)NC(=O)c1csc([C@@H](C[C@H](C(C)C)N(C)C(=O)[C@@H](NC(=O)[C@H]2CCCCN2C)C(C)C)OC(C)=O)n1)NC(=O)OCc1ccccc1`, the growth is -19.1% [9.5 µM] (active).

Another experiment deals with UACC-257 melanoma. Described as above. The note with it: 10 µM unless noted.
Regarding `CC(=O)O[C@H]1CC[C@@]2(C)C(=CC[C@H]3[C@@H]4C[C@@H](N5CC5)[C@H](C(C)=O)[C@@]4(C)CC[C@@H]32)C1`, the growth was 112% (inactive).

Regarding `CC(=O)O[C@H]1C(=O)[C@@]2(C)[C@H]([C@H](OC(=O)c3ccccc3)[C@]3(O)C[C@H](OC(=O)[C@H](OC(=O)OC[C@H]4COC(C)(C)O4)[C@@H](NC(=O)c4ccccc4)c4ccccc4)C(C)=C1C3(C)C)[C@]1(OC(C)=O)CO[C@@H]1C[C@@H]2O`, the growth was 48.3% (inactive).

On to `COC(=O)N[C@H]1CCc2c(Br)c(OC)c(OC)c(OC)c2-c2ccc(SC)c(=O)cc21`, for which the growth is 67.4% (inactive).

In the case of `CC[C@H](C)[C@H](NC(=O)c1ccccn1)C(=O)N(C)[C@H](C[C@@H](OC(C)=O)c1nc(C(=O)N[C@@H](Cc2ccccc2)C[C@H](C)C(=O)OC)cs1)C(C)C`, the growth was 69.8% (inactive).

Take `Cc1cc(N(CCCl)CCCl)ccc1C=Nc1ccc(-c2csc(Cc3ccccc3)n2)cc1`: the growth is 46.2% (inactive).

As for `COC(=O)[C@]12CCC(C)(C)C[C@H]1[C@H]1C(=O)C[C@@H]3[C@@]4(C)C[C@@]5(CC(C)(C)[C@@H]4CC[C@@]3(C)[C@]1(C)CC2)OO[C@@](C)(C(F)(F)F)O5`, the growth was 102% (inactive).

In the case of `CN1CCC(c2c[nH]c3ccccc23)C1` (configuration not stated), the growth is 55.5% (inactive).

On to `CCC[CH2][Sn]([CH2]CCC)([CH2]CCC)[O]c1ccc(Cl)cc1Cl`, for which the growth was -88.8% (active).

Take `COC(=O)[C@H](C[C@H](Cc1ccccc1)NC(=O)c1csc([C@@H](C[C@H](C(C)C)N(C)C(=O)[C@@H](NC(=O)[C@H]2CCCCN2C)C(C)C)OC(C)=O)n1)NC(=O)OCc1ccccc1`: the growth was 13.9% [8.5 µM] (inactive).

Consider `C[n+]1c(/C=C/c2ccc(N(CCCl)CCCl)cc2)sc2ccccc21`, for which the growth was 64.7% (inactive).

On to `CC[C@H](C)[C@H](NC(=O)C12C3C4C1C1C2C3C41NC(C)=O)C(=O)N(C)[C@H](C[C@@H](OC(C)=O)c1nc(C(=O)N[C@@H](Cc2ccccc2)C[C@H](C)C(=O)OC)cs1)C(C)C` (some centres not stated), for which the growth was 44.2% (inactive).

For `CCCCCN(CCCCC)CC(O)c1cc(Cl)ccc1OC` (configuration not stated), the growth is 47.4% (inactive).

In the case of `C#Cc1ccc2c(c1)C(c1ccccc1)=NCC(=O)N2C`, the growth was 68.5% (inactive).

For the molecule `CCOC(=O)CCN(C)C1=Nc2ccc(Cl)cc2C(c2ccccc2)=[N+]([O-])C1`, the growth was 105% (inactive).

Turning to `COC(=O)[C@@H](C)C[C@H](Cc1ccccc1)NC(=O)c1csc([C@@H](C[C@H](C(C)C)N(C)C(=O)[C@@H](NC(=O)CN(C)C)C2CC2)OC(C)=O)n1`, the growth is 60.3% (inactive).

Regarding `COc1cc2c(c(OC)c1OC)-c1ccc([O-])c(=O)cc1[C@@H](NC(C)=O)CC2.COc1cc2c(c(OC)c1OC)-c1ccc([O-])c(=O)cc1[C@@H](NC(C)=O)CC2.[Cu+2]`, the growth is 45.1% (inactive).

For the molecule `COc1ccc(/C=C\c2cc(OC)c(OC)c(OC)c2)c(NS(=O)(=O)c2ccc(C)cc2)c1O`, the growth is 66.7% (inactive).

With `C=C(C)[C@@]12OC3(/C=C/C=C/CCCCC)O[C@@H]1[C@@H]1[C@@H]4O[C@]4(CO)[C@@H](O)[C@]4(O)C(=O)C(C)=C[C@H]4[C@@]1(O3)[C@H](C)[C@H]2OC(=O)c1ccccc1`, the growth was 97% (inactive).

With `CC(C)CCC1(CCCl)C(=O)NC(=O)NC1=O`, the growth was 91.1% (inactive).

On to `C[C@@]1(CCCCCCCCCc2ccc(O)cc2)C[C@]2(C)OC(=O)C[C@@H]2OO1`, for which the growth was 102% (inactive).

Take `COC(=O)[C@@H](C)C[C@H](Cc1ccccc1)NC(=O)c1nc([C@@H](C[C@H](C(C)C)N(C)C(=O)[C@@H](NC(=O)[C@H]2CCCN2C)C(C)C)OC(C)=O)sc1C`: the growth is 51.1% (inactive).

`CCOP(=O)(NC[C@H]1O[C@](O)(CO)[C@@H](O)[C@@H]1O)OCC`: the growth is 98.4% (inactive).

Consider `O=C1CN=C(c2ccc(Cl)cc2)c2sccc2N1`, for which the growth was 119% (inactive).

As for `COP(=O)(OC)C(O)c1ccc(Cl)cc1` (configuration not stated), the growth was 99.7% (inactive).

On to `CNC(=O)Oc1ccc(N(C)C)cc1C(C)C`, for which the growth was 105% (inactive).

`CO[C@H](C(=O)O)[C@@H]1Cc2cc3cc(OC4CC(OC5CC(O)C(O)C(C)O5)C(O)C(C)O4)c(C)c(O)c3c(O)c2C(=O)[C@H]1OC1CC(OC2CC(OC3CC(C)(O)C(O)C(C)O3)C(O)C(C)O2)C(O)C(C)O1` (some centres not stated): the growth is 7.77% (active).

Consider `CCOC(=O)N[C@H]1CCc2c(Br)c(OC)c(OC)c(OC)c2-c2ccc(SC)c(=O)cc21`, for which the growth is 67.5% (inactive).

As for `Cc1cnc(/C=C/C(=O)O)cc1-c1cc2c(cc1C)C(C)(C)CCC2(C)C`, the growth is 38.3% (inactive).

For `CC1=C(CNO)C2=C(C)C3(CC3)[C@@](C)(O)C(=O)C2=C1`, the growth is -24.3% (active).

For the molecule `CC12CC=CCC1CCC1C2CCC2(C)C(c3ccc(=O)oc3)CCC12O` (configuration not stated), the growth was -52.8% (active).

With `Fc1c[c-]c(-c2ccccn2)c(F)c1.[CH3-].[Pt+2].c1ccc([PH+](c2ccccc2)c2ccccn2)cc1`, the growth is 0.865% (active).

`CN[C@@]1(c2ccccc2Cl)CCCC[C@@H]1NCC1CCCO1` (some centres not stated): the growth is 96.5% (inactive).

`CC(C)=CC1C(C(=O)OCc2cccc(Oc3ccccc3)c2)C1(C)C` (configuration not stated): the growth is 104% (inactive).

As to `CCCCCCCC[n+]1ccc2ccccc2c1`, the growth was 20% (inactive).

As for `COC(=O)[C@@H](C)C[C@H](Cc1ccccc1)NC(=O)c1csc([C@@H](C[C@H](C(C)C)N(C)C(=O)C2(NC(=O)[C@H]3CCCCN3C)CC2)OC(C)=O)n1`, the growth is 56% (inactive).

Turning to `CC(=O)c1ccc(C(=O)NCC2CCC3(CC2)OOC2(CCCCC2)OO3)cc1`, the growth is 84.7% (inactive).

As to `COC(=O)[C@@H](C[C@H](Cc1ccccc1)NC(=O)c1csc([C@@H](C[C@H](C(C)C)N(C)C(=O)[C@@H](NC(=O)[C@H]2CCCCN2C)C(C)C)OC(C)=O)n1)NC(=O)OCc1ccccc1`, the growth was 6.49% [9.5 µM] (active).

Values taken from PubChem BioAssay (NCI).
